We go through 10 compounds from PubChem BioAssay (NCI).

Some test systems named below: NCI-H23 lung; NCI-H226 lung; NCI-H322M lung; HOP-62 NSCLC; NCI-H460 lung; HOP-92 NSCLC; NCI-H522 lung; A549/ATCC NSCLC; 786-0 renal; COLO 205 colon.
Common to all, as to experiment: NCI-60 one-dose screen, 48 h (100 = growth as untreated, 0 = no growth, -100 = all killed)
Settings in all cases: 10 µM unless noted

Compounds without any hit were thinned out: in the full panel of roughly 83,000, 20% have a hit.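 Assay: single dose, 48 h. Readout: percent growth (0 = no net growth; negative = cell death). Active: <10.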 Unmarked numbers belong to inactive results. Calls of active or inactive are those of the source.

Take `COc1ccc2cc(-c3nc(C)c(C(C)=O)c(-c4ccc(C)cc4)n3)ccc2c1`: the growth in the assay with NCI-H23 lung is 89.2%; in the assay on NCI-H226 lung, 80.1%; in the assay on NCI-H322M lung it was 87.5%; in the assay on HOP-62 NSCLC it was 105%; in the assay on NCI-H460 lung, 92.6%; in the assay on HOP-92 NSCLC it was 86.2%. Also, the growth in the assay with NCI-H522 lung is 81.3%; with A549/ATCC NSCLC it was 92.4%; with 786-0 renal, 87.9%; with COLO 205 colon, 102%.
Turning to `O=[N+]([O-])c1cccc(N=C(Nc2cccc([N+](=O)[O-])c2)c2ccccc2)c1`, the growth in the assay on NCI-H23 lung is 86.4%; in the assay on NCI-H226 lung, 91.6%; with NCI-H322M lung it was 81.2%; in the assay on HOP-62 NSCLC, 89.9%; in the assay on NCI-H460 lung it was 102%; in the assay on HOP-92 NSCLC it was 47.4%. Further, the growth is 59.5% in the assay with NCI-H522 lung, 79.9% in the assay on A549/ATCC NSCLC, 83.6% with 786-0 renal and 109% in the assay on COLO 205 colon.
Regarding `CCN(CC)CCCC(C)Nc1cnc(C(=O)Nc2ccc(Cl)c3cccnc23)cn1` (stereo not given), the growth in the assay on NCI-H23 lung is 80.4%; with NCI-H226 lung, 39.1%; in the assay with NCI-H322M lung, 35.3%; with HOP-62 NSCLC, 43%; in the assay on NCI-H460 lung, 3.47% (active); in the assay with HOP-92 NSCLC it was 38.8%. Besides, the growth in the assay with NCI-H522 lung was 4.41% (active); in the assay with A549/ATCC NSCLC it was 23.4%; with 786-0 renal, -44.2% (active); in the assay with COLO 205 colon, -66.7% (active).
Consider `O=C1CC2(O)CSc3nc(=O)cc(n32)N1` (stereo not given), for which the growth with NCI-H23 lung is 107%; in the assay with NCI-H226 lung, 98.6%; with NCI-H322M lung, 93.2%; in the assay with HOP-62 NSCLC, 112%; with NCI-H460 lung it was 104%; with HOP-92 NSCLC, 105%. Also, the growth in the assay with NCI-H522 lung was 102%; in the assay on A549/ATCC NSCLC, 96.5%; in the assay with 786-0 renal it was 99.6%; in the assay with COLO 205 colon, 103%.
As to `CCCCCCCCCCCCCCCC1=NCC[N+]1(CCO)CCO`, the growth was 53.7% in the assay on NCI-H23 lung; 73.4% in the assay on NCI-H226 lung; 84.7% in the assay with NCI-H322M lung; 57.7% with HOP-62 NSCLC; 3.37% (active) with NCI-H460 lung; 5.24% (active) in the assay with HOP-92 NSCLC. Moreover, the growth was 40.8% in the assay on NCI-H522 lung, 50% in the assay with A549/ATCC NSCLC, 55.5% with 786-0 renal and 82.8% in the assay with COLO 205 colon.
Regarding `CCCCCCCCCCC(C(O)c1ccccc1)N1CCCCC1` (stereo not given), the growth was 49.6% in the assay on NCI-H23 lung; 33.6% in the assay with NCI-H226 lung; 45.8% in the assay on NCI-H322M lung; -75.3% (active) with HOP-62 NSCLC; -74.5% (active) in the assay with NCI-H460 lung; -14.8% (active) with HOP-92 NSCLC. Further, the growth in the assay with NCI-H522 lung was 18%; with A549/ATCC NSCLC, 47.3%; with 786-0 renal it was 29%; in the assay on COLO 205 colon, -76.3% (active).
With `Cc1ccc(NC(=O)c2nc(S(C)=O)oc2-c2ccc(F)cc2)cc1Nc1nccc(-c2cccnc2)n1` (stereo not given), the growth is 50% in the assay with NCI-H23 lung; 51.7% in the assay on NCI-H226 lung; 103% in the assay on NCI-H322M lung; 58.2% with HOP-62 NSCLC; 61.5% in the assay with NCI-H460 lung; 96.2% in the assay on HOP-92 NSCLC. The growth with NCI-H522 lung is 7.97% (active); in the assay with A549/ATCC NSCLC, 95.4%; with 786-0 renal it was 54.6%; in the assay on COLO 205 colon, 54%.
Regarding `O=C(Nc1ccc(OS(=O)(=O)c2ccc(F)cc2)cc1)C12CC3CC(CC(C3)C1)C2`, the growth is 74.9% with NCI-H23 lung; 87.6% with NCI-H226 lung; 92.4% in the assay with NCI-H322M lung; 54.1% in the assay on HOP-62 NSCLC; 63.6% with NCI-H460 lung; 48.1% in the assay on HOP-92 NSCLC. Also, the growth in the assay with NCI-H522 lung is 66%; with A549/ATCC NSCLC it was 56.2%; in the assay on 786-0 renal it was 59.3%; in the assay on COLO 205 colon, 54.3%.
For `Cc1ccc(O)c(Cc2ccccc2)c1`, the growth was 101% with NCI-H23 lung; 106% in the assay on NCI-H226 lung; 112% with NCI-H322M lung; 96.2% in the assay on HOP-62 NSCLC; 99% in the assay on NCI-H460 lung; 52.7% in the assay on HOP-92 NSCLC. The growth with NCI-H522 lung was 93.5%; in the assay on A549/ATCC NSCLC, 101%; with 786-0 renal it was 107%; with COLO 205 colon, 111%.
Regarding `Cc1nc2ccc(Nc3nc(N4CCOCC4)nc(N4CCN(C)CC4)n3)cc2n1Cc1ccccc1`, the growth in the assay on NCI-H23 lung was 92%; in the assay on NCI-H226 lung it was 95.8%; in the assay with NCI-H322M lung, 76.1%; in the assay on HOP-62 NSCLC it was 86.6%; in the assay with NCI-H460 lung it was 97.8%; in the assay on HOP-92 NSCLC, 64.5%. The growth in the assay with NCI-H522 lung was 93.2%; in the assay with A549/ATCC NSCLC, 85.1%; with 786-0 renal it was 72.8%; in the assay with COLO 205 colon it was 73.2%.
